For 26 molecules, morphology score and SARS-CoV-2 infection rate results are on record in the supplement of paper PMC13380429.

Assay [1] has as its system Vero E6 infected with SARS-CoV-2. Nature of the assay: morphology score (similarity to uninfected cells); higher = more like uninfected cells. To be noted: 24 h.
The test system is the same in assay [2]. Nature of the assay: SARS-CoV-2 infection rate relative to infected DMSO; higher = more infection, active = 60 or less. Conditions: 24 h.

`CCC(=O)O[C@]1(C(=O)CCl)[C@@H](C)C[C@H]2[C@@H]3CCC4=CC(=O)C=C[C@]4(C)[C@@]3(F)[C@@H](O)C[C@@]21C` [clobetasol-propionate] (10 µM) returned a morphology score in assay [1] of 0.00072. Besides, the SARS-CoV-2 infection rate in assay [2] was 105% (inactive).
In assay [1], `COc1ccc(S(=O)(=O)Nc2nc(-c3cccc([N+](=O)[O-])c3)cs2)cc1OC` (10 µM) returned a morphology score of -0.00369. Besides, the SARS-CoV-2 infection rate in assay [2] was 107% (inactive).
For `OC[C@@H](O)[C@@H](O)[C@@H](O)CO` [ribitol] (10 µM), in that order: 0.073 and 105% (inactive).
For `CCCCc1nc(Cl)c(C(=O)O)n1Cc1ccc(-c2ccccc2-c2nn[nH]n2)cc1` [carboxylosartan] (10 µM), in that order: -0.00666 and 106% (inactive).
For `CC(C)(C)Nc1nc(Nc2ccc(C(N)=O)cc2)cc(N)c1C#N` (0.833333 µM), in that order: 0.029 and 106% (inactive).
Molecule `C[C@@H](c1nc(-c2ccc(C#N)cc2)cs1)[C@](O)(Cn1cncn1)c1cc(F)ccc1F` [isavuconazole] (10 µM) returned a morphology score in assay [1] of -0.116. In addition, in assay [2], the SARS-CoV-2 infection rate is 113% (inactive).
For `CCOC(=O)CSCCC1NC(C(=O)O)CS1` (configuration not stated) [letosteine] (10 µM), in that order: -0.0697 and 117% (inactive).
The molecule `CO[C@@H]1[C@@H](O[C@@H]2O[C@H](C)[C@@H](O[C@H]3C[C@@](C)(O)[C@@H](OC(=O)CC(C)C)[C@H](C)O3)[C@H](N(C)C)[C@H]2O)[C@@H](CC=O)C[C@@H](C)[C@@H](O)/C=C/C=C/C[C@@H](C)OC(=O)C[C@H]1OC(C)=O` [josamycin] (10 µM) gave a morphology score in assay [1] of -0.0313. The SARS-CoV-2 infection rate in assay [2] is 113% (inactive).
The molecule `CN1CCN(c2cc(-c3ccccc3)nc(N)n2)CC1` (10 µM) yielded a morphology score in assay [1] of 0.206. In assay [2], the SARS-CoV-2 infection rate is 94.5% (inactive).
For `CCN(CC)c1ccc(/C=N/NC(=O)c2ccc(O)cc2)cc1` (10 µM), in that order: -0.186 and 107% (inactive).
The like results for `O=C(N[C@@H]1CC[C@@H](c2cccc(F)c2F)CN(CC(F)(F)F)C1=O)N1CCC(n2c(=O)[nH]c3ncccc32)CC1` [telcagepant] (10 µM) were, in that order, 0.0561 and 102% (inactive).
For `Cc1cc(/C=C/C#N)cc(C)c1Nc1ccnc(Nc2ccc(C#N)cc2)n1` [rilpivirine] (0.833333 µM), in that order: 0.136 and 111% (inactive).
`Cc1cccc(-c2[nH]c(C(C)(C)C)nc2-c2ccc3c(c2)OCO3)n1` (10 µM) yielded a morphology score in assay [1] of -0.132. Besides, the SARS-CoV-2 infection rate in assay [2] is 115% (inactive).
The like results for `NC/C(=C/F)CCc1ccc(F)cc1` [mofegiline] (10 µM) were, in that order, -0.0471 and 115% (inactive).
The like results for `CCOc1ccc(-c2nc(-c3cccc4c3CCC4NCCO)no2)cc1OCC` (configuration not stated) (10 µM) were, in that order, 0.847 and 12% (active).
The like results for `C/C(=C\c1csc(C)n1)[C@@H]1C[C@@H]2O[C@]2(C)CCC[C@H](C)[C@H](O)[C@@H](C)C(=O)C(C)(C)[C@@H](O)CC(=O)N1` [ixabepilone] (10 µM) were, in that order, -0.0812 and 108% (inactive).
The molecule `O=C1C2C=Nc3ccccc3C2=NN1c1ccc(Cl)cc1` (configuration not stated) (10 µM) gave a morphology score in assay [1] of -0.264. The SARS-CoV-2 infection rate in assay [2] was 120% (inactive).
For `CC(C)C1=C2[C@H]3CC[C@@H]4[C@@]5(C)CC[C@H](OC(=O)CC(C)(C)C(=O)O)C(C)(C)[C@@H]5CC[C@@]4(C)[C@]3(C)CC[C@@]2([C@@H](O)CN(CCN(C)C)Cc2ccc(Cl)cc2)CC1=O` (10 µM), in that order: 0.203 and 96% (inactive).
For `COc1ccc2[nH]c([S+]([O-])Cc3ncc(C)c(OC)c3C)nc2c1` (configuration not stated) [omeprazole] (10 µM), in that order: 0.0924 and 104% (inactive).
For `CCC(C/C=C/c1ccccc1)(c1ccccc1)N(C)CC1CC1` (configuration not stated) [igmesine] (10 µM), in that order: 0.316 and 97.5% (inactive).
In assay [1], `CC(C)CC(=O)Nc1n[nH]c2c1CN(C(=O)C1CCN(C)CC1)C2(C)C` (10 µM) came in with a morphology score of 0.099. Also, the SARS-CoV-2 infection rate in assay [2] was 113% (inactive).
For `CC(C)Cn1cnc2c(N)nc3ccccc3c21` [imiquimod] (10 µM), in that order: 0.0803 and 106% (inactive).
For `CC1CCC(NC(=O)N(CCCl)N=O)CC1` (configuration not stated) [semustine] (10 µM), in that order: -0.0906 and 116% (inactive).
Regarding `Nc1ncc(Cc2ccc(Br)cc2)s1` (10 µM), in assay [1], the morphology score was 0.13. Also, the SARS-CoV-2 infection rate in assay [2] was 102% (inactive).
The like results for `O=C(O)C1=C(CSc2nnnn2CS(=O)(=O)O)CS[C@@H]2[C@H](NC(=O)[C@H](O)c3ccccc3)C(=O)N12` [Cefonicid (sodium)] (10 µM) were, in that order, -0.0671 and 112% (inactive).
For `N#Cc1c(Oc2ccc(F)c(NC(=O)Cc3cccc(C(F)(F)F)c3)c2)ccc2nc(NC(=O)C3CC3)sc12` (10 µM), in that order: -0.304 and 108% (inactive).
